NPR1 activator: GC-A (human) enzyme activation; AID 1671463; HEK293 GC-A cells, cGMP TR-FRET, EC30 ANP; 0% at EC30 ANP, 100% saturating ANP; 0.14% of 370,000 active; activation, % at 10 µM; P16066; in the data active means activation above about 40%
Target sequence (P16066 whole entry, looked up): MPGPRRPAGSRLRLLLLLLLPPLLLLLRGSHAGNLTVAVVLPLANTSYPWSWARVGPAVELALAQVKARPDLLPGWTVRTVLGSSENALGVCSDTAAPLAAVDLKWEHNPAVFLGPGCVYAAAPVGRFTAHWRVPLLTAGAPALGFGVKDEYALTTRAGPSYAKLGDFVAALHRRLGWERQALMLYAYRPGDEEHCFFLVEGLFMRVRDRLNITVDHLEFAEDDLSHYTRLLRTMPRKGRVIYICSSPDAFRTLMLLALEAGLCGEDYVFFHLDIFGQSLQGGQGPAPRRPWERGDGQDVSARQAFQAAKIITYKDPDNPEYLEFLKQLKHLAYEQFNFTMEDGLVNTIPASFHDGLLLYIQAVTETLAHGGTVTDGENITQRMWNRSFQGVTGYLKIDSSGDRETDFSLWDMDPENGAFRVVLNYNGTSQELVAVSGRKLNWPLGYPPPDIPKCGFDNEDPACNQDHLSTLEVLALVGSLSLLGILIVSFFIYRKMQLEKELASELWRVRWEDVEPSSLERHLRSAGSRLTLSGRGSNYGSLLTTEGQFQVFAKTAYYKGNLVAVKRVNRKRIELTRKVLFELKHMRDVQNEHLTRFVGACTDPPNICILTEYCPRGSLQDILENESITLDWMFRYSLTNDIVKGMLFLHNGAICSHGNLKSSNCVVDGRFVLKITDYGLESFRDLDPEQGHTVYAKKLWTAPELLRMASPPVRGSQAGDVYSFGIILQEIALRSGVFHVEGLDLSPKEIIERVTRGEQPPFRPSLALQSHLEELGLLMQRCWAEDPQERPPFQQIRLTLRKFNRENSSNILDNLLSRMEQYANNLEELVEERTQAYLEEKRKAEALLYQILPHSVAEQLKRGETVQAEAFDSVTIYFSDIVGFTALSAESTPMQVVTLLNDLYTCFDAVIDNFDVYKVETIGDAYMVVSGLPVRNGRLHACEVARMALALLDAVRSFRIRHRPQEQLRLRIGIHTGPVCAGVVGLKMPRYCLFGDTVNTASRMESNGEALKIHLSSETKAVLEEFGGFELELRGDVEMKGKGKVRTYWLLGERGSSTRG
HSF-1 act: increases HSF-1 driven luciferase reporter signal | NIH3T3-HGL HSF-1 luciferase reporter, MG132, 8 h; 100% = twice DMSO control signal | activation, % at 9 µM | 1.7% of 300,000 active | AID 504408;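 active means mean replicate activation of at least 50% with a set share of replicates each reaching 50%; inconclusive means only one of those two conditions met; inactive means mean below 50% and too few replicates reaching it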;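 further: 0% = median of the neutral control wells and 100% = twice that signal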
aDG glyco act: increases alpha dystroglycan glycosylation. 0.22% of 360,000 active. Pro5-aDG cells, alpha-DG glycosylation AlphaScreen (IIH6); 0% Pro5, 100% B10-LARGE cell signal. AID 624168. activation, % at 10 µM;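 active means activation of at least 8% versus controls, or a plate z-score of at least 8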;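 further: Pro5 are CHO cells carrying HIG-tagged alpha-DG that lacks glycosylation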
GC-B act: GC-B (human) receptor activation | activation, % at 10 µM | 0.11% of 370,000 active | AID 1920062 | P20594 | HEK293-GC-B cells, CNP EC30, cGMP TR-FRET; 0% at EC30 CNP, 100% saturating CNP;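 active means activation at 10 µM reaching about 35% in either raw or pattern-adjusted values, limit read from the data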
Dyrk1A ADPGlo: blocks rat Dyrk1A kinase activity | inhibition, % at 12.5 µM | ADP-Glo luminescence, NFATc1 peptide | 0.43% of 310,000 active | Q63470; in the data active means inhibition above about 50%;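 further: plate controls were vehicle with enzyme for no effect and no enzyme for full effect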
HSF1 inhib: HSF1 inhibition; NIH3T3-HGL HSE-luciferase, MG132-induced, luminescence 8 h; stronger effect = lower value; 0.77% of 300,000 active; activity change, negative = inhibition, % at 7.5 µM (by protocol);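 active means more than half of replicate wells show activity change below -50%, luminescence cut by over half; inconclusive means some wells, but at most half, below -50%; inactive means no replicate well below -50%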;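 further: luciferase reports HSF-1 transcriptional activity via heat shock element; 0% = median of DMSO wells and -100% = zero luminescence signal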
ADP-Glo artifact: ADP-Glo luciferase interference, Dyrk1A counter-screen | shares compounds with Dyrk1A ADPGlo | AC50, µM (top dose mostly 12 µM), inactives show top-dose activity change, negative = inhibition | 1,300 tested, under 10 active | ADP-Glo luciferase artifact assay, no Dyrk1A, luminescence;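 active means fitted half-maximal dose AC50 no more than ten times the top valid tested dose, with luminescence dropping as dose rises; inconclusive means poor fit, or flat fit with 30 to 70% inhibition; inactive means the rest, signal increases included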
aDG conf: alpha-DG glycosylation activation, confirmation. shares compounds with aDG glyco act. Pro5-aDG cells, IIH6 AlphaLISA; scaled to LARGE-overexpressing B10 cells as 100%. AID 651671. 17% of 600 active. activation, % at 10 µM (by protocol);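 active means activation of at least 7% in one or more replicates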;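 further: cells exposed to compound for two days before detection; 0% = DMSO-treated Pro5 cells and 100% = DMSO-treated B10-LARGE cells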
Active calls of the source: *; ? = inconclusive; nt = no result given; ! = not active in a repeat. Only some compounds are listed: those with a hit (about 2.5% of all), similar ones and a draw of the others.

SMILES	NPR1 activator	HSF-1 act	aDG glyco act	GC-B act	Dyrk1A ADPGlo	HSF1 inhib	aDG conf	others
CCOc1ccc(NC(=O)c2ccc(F)c(S(=O)(=O)N3CCN(c4ccccn4)CC3)c2)cc1	3	15	5.0*	-1	3	3	2.1*
N#CC(C#N)=C1C=CC=CN1/C(=C\c1ccccc1Cl)C(=O)c1ccccc1	-30	nt	0	-23	34	nt	nt
COc1cc([N+](=O)[O-])c2ncsc2c1	1	-48	0	0	1	-40	nt
O=C(NCCCCNC(=O)c1ccccn1)c1ccccn1	1	-6	0	5	-4	-6	nt
Oc1cc(-c2ccncc2)cc2cccnc12	-18	nt	0	-26	76*	nt	nt	ADP-Glo artifact=11%
COc1ccc(-c2ccc3c(c2)S(=O)(=O)c2cccc(C(=O)NCc4cccc(OC(F)(F)F)c4)c2C3=O)cc1OC	nt	nt	18*	nt	3	nt	1
Oc1ccc(Cl)cc1CNCC1CCCO1 (stereo unspecified)	3	-2	0	-2	-1	-2	nt
CCOC(=O)N1CCN(C(=O)c2ccc3c(c2)sc2nc(-c4ccc(OC)cc4)cn23)CC1	7	nt	1	13	7	nt	nt
CCOc1ccc2nc(SCC(=O)Nc3ccc4c(c3)OCCO4)[nH]c2c1	-4	-7	0	-6	-3	5	nt
C[C@H](CO)N1C[C@H](C)[C@@H](CN(C)C(=O)Nc2ccc3c(c2)OCO3)Oc2ccc(NS(=O)(=O)c3cn(C)cn3)cc2C1=O	3	nt	6.4*	1	2	nt	2
O=[N+]([O-])c1cc(-c2nc(-c3ccncc3)no2)cc([N+](=O)[O-])c1	-3	-8	8.7*	0	-5	2	2
COc1ccc(NC(=O)CCS(=O)(=O)c2ccc(Br)s2)cc1	-2	10	0	-5	-4	-5	nt
O=C(COC(=O)c1cc2c(s1)CCC2)Nc1ccc(F)cc1	-2	6	-1	-1	-1	-9	nt
O=C(Nc1ccncc1)c1ccc(-c2ccccc2)cc1	2	12	9.1*	-3	0	5	2
Cc1cccc(NC(=O)CSCC(=O)N(C)Cc2ccc3c(c2)OCCO3)c1	1	nt	0	0	0	nt	nt
COc1ccc(C2C(C#N)=C(N)N(N(C)C)C3=C2C(=O)CC(C)(C)C3)cc1OC (stereo unspecified)	2	20	0	-4	-3	2	nt
Cc1cccc(Sc2ccc([N+](=O)[O-])cn2)c1	0	-7	0	3	-4	-5	nt
COc1ccccc1NC(=O)c1cc2cc(Br)ccc2oc1=N	-2	1	0	-2	3	5	nt
Cc1cc(OCc2nnc(SC(C)C(=O)O)n2-c2ccccc2)ccc1Cl (stereo unspecified)	0	-12	0	3	-3	-4	nt
C=CCn1c(=N)n(CC(=O)c2ccc(Cl)cc2)c2ccccc21	-12	11	6.7*	-8	-1	1	6.3*
COc1ccc(CNn2cnnc2)c(O)c1	3	-2	0	1	-1	-7	nt
O=C(NCCCN1CCOCC1)c1cc(-c2ccco2)nc2ccccc12	2	nt	0	2	nt	nt	nt
C=CCOc1ccc(/C=C2\SC(=Nc3cccnc3)NC2=O)cc1	-1	-3	0	-2	61*	-3	nt	ADP-Glo artifact=8%
CCCCN(CCCC)CCCNC(=O)CC1Oc2ccc(C)cc2NC1=O (stereo unspecified)	0	-14	0	1	-1	-2	nt
COc1cc(/C=C2\SC(N3CCC(C)CC3)=NC2=O)ccc1O	-1	46	0	-2	77*	12	nt	ADP-Glo artifact=12%
SMILES	NPR1 activator	HSF-1 act	aDG glyco act	GC-B act	Dyrk1A ADPGlo	HSF1 inhib	aDG conf	others
COCCn1c(SCC#N)nnc1-c1ccc(OC)cc1	2	-1	4.7*	-3	-4	4	0
CCOc1ccc(C(=O)Nc2cccc(C)n2)cc1	0	43	0	0	8	17	nt
COc1ccc(NC(=O)Cn2c(C)cc(=O)c3ccccc32)cc1	7	4	7.8*	-1	-4	-4	0
CCN1CCc2c(sc(NC(=O)c3ccc(S(=O)(=O)N4CCCCCC4)cc3)c2C(=O)NC)C1	0	6	26*	3	-1	-4	0
Cc1cccc(NC(=S)N(CCCN2CCCC2)Cc2cccn2Cc2ccc(Cl)cc2)c1	-27	13	2.8*	-15	4	-2	11*
COCCNC(=O)c1cc2cc3ccc(OC)cc3nc2o1	2	20	0	-4	58*	2	nt	ADP-Glo artifact=10%
Cc1ccc(/C=N/NC(=O)c2ccncc2)s1	-2	0	0	4	2	-8	nt
C[N+](C)(CCOc1ccccc1)Cc1ccccc1	-2	nt	0	6	69*	nt	nt	ADP-Glo artifact=11%
c1ccc(C(c2ccccc2)N2CCN(C(c3ccccn3)c3nnnn3C3CCCC3)CC2)cc1 (stereo unspecified)	nt	-12	0	nt	1	3	nt
COc1cc2c(C#N)c(N3CCCC3)nc(N)c2c(N)n1	8	-8	0	1	53*!	-6	nt	ADP-Glo artifact=12%
N=c1oc2cc(O)ccc2cc1C(=O)Nc1ccc(F)cc1	7	17	0	9	53*	11	nt	ADP-Glo artifact=9%
Cn1c(SCC(=O)Nc2ccc(NC(=O)c3cccc(F)c3)cc2)nnc1-c1ccncc1	4	-9	1.8*	0	nt	-7	0
N#C/C(=C\c1ccccc1C(F)(F)F)C(=O)Nc1ccccc1	6	22	0	-3	-2	-2	nt
O=C1C(Cl)=C(NCc2ccco2)C(=O)c2ccccc21	-6	nt	11*	-6	6	nt	10*
CC(C)Oc1ccc(OCCCN2CCCCCC2)cc1	-1	3	5.2*	0	0	3	13*
CC[C@]1(C(=O)OC)[C@H]2C(=O)N(C)C(=O)[C@H]2[C@H]2CN=C(SCc3ccc(C(=O)OC)cc3)N21	3	nt	5.9*	1	-1	nt	1
